Test results from PubChem BioAssay (NCI).
Where “and” joins values, the source holds several entries; their conditions need not be identical. Equal entries are not always repeated. Compounds without any hit were thinned out: in the full panel of roughly 83,000, 20% have a hit.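 The endpoint reported here, percent growth, reads 100 for growth as untreated, 0 for no net growth and -100 for all cells dead.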 Calls of active or inactive are those of the source. Rule for the calls: active = growth percent below 10; inactive = the rest.

Columns and labels:
Test in all cases: NCI-60 one-dose screen, 48 h (100 = growth as untreated, 0 = no growth, -100 = all killed)
Conditions in all cases: 10 µM unless noted
[1] = test system: HCT-15 colon
[2] = test system: HT29 colon
[3] = test system: SNB-75 CNS
[4] = test system: SNB-19 CNS
[5] = test system: U251 CNS
[6] = test system: PC-3 prostate
[7] = test system: SK-MEL-5 melanoma
[8] = test system: UACC-62 melanoma
[9] = test system: LOX IMVI melanoma
[10] = test system: SK-MEL-28 melanoma

## Cc1cc(N2CCCCC2)nc(NCc2cc(Nc3ccnc4cc(Cl)ccc34)ccc2F)n1
[1]
  growth: -55.1% (active)
[2]
  growth: -58.4% (active)
[3]
  growth: -37.1% (active)
[4]
  growth: 40.9% (inactive)
[5]
  growth: -90.9% (active)
[6]
  growth: 17.4% (inactive)
[7]
  growth: -96.3% (active)
[8]
  growth: -80.7% (active)
[9]
  growth: -79.2% (active)
[10]
  growth: -73.8% (active)

## CN(Cc1ccccc1)c1nc(Cl)c(C2CC(c3ccc4c(c3)OCO4)=NN2c2cc(Cl)cc(Cl)c2)s1 (stereo not given)
[1]
  growth: 98.7% (inactive)
[2]
  growth: 97.8% (inactive)
[3]
  growth: 78.5% (inactive)
[4]
  growth: 106% (inactive)
[5]
  growth: 98.1% (inactive)
[6]
  growth: 93.5% (inactive)
[7]
  growth: 97.4% (inactive)
[8]
  growth: 96.6% (inactive)
[9]
  growth: 96.6% (inactive)
[10]
  growth: 99% (inactive)

## O=C1OCC2=C1C(c1cccc([N+](=O)[O-])c1)c1cc3c(cc1N2CCO)CCC3 (stereo not given)
[1]
  growth: 9.41% (active)
[2]
  growth: 3.43% (active)
[3]
  growth: 41.9% (inactive)
[4]
  growth: 25% (inactive)
[5]
  growth: 13.8% (inactive)
[6]
  growth: 21.7% (inactive)
[7]
  growth: 1.24% (active)
[8]
  growth: 43.9% (inactive)
[9]
  growth: 20.5% (inactive)
[10]
  growth: 53.7% (inactive)

## N#CC1=C(N)Oc2c(sc3c(Br)cccc23)C1c1ccccn1 (stereo not given)
[1]
  growth: 28.5% (inactive)
[2]
  growth: 10.6% (inactive)
[3]
  growth: 61.2% (inactive)
[4]
  growth: 48.4% (inactive)
[5]
  growth: 36.5% (inactive)
[6]
  growth: 40.6% (inactive)
[7]
  growth: 40.8% (inactive)
[8]
  growth: 18.3% (inactive)
[9]
  growth: 38.7% (inactive)
[10]
  growth: 65.3% (inactive)

## COc1ccc(-c2nnc3n(C)c(=O)c4ccccc4n23)cc1O
[1]
  growth: 22.9% (inactive)
[2]
  growth: 18.8% (inactive)
[3]
  growth: 9.51% (active)
[4]
  growth: 24.3% (inactive)
[5]
  growth: 15.1% (inactive)
[6]
  growth: 17.9% (inactive)
[7]
  growth: 19% (inactive)
[8]
  growth: 14.2% (inactive)
[9]
  growth: 39.1% (inactive)
[10]
  growth: 50.9% (inactive)

## Cc1ccc(C(=O)Nc2ccc(CN3CCN(C)CC3)c(C(F)(F)F)c2)cc1C#Cc1cnc(N)cc1C#N
[1]
  growth: -69.8% (active)
[2]
  growth: -65.1% (active)
[3]
  growth: -81.1% (active)
[4]
  growth: 3.23% (active)
[5]
  growth: -73.6% (active)
[6]
  growth: -33.9% (active)
[7]
  growth: -86.5% (active)
[8]
  growth: -38.5% (active)
[9]
  growth: -90.1% (active)
[10]
  growth: -83.3% (active)

## O=c1c(/C=C/c2ccco2)nnc2sc(Nc3ccc(Cl)cc3)nn12
[1]
  growth: 108% (inactive)
[2]
  growth: 93.5% (inactive)
[3]
  growth: 79.9% (inactive)
[4]
  growth: 94.2% (inactive)
[5]
  growth: 108% (inactive)
[6]
  growth: 92.2% (inactive)
[7]
  growth: 93.5% (inactive)
[8]
  growth: 92.4% (inactive)
[9]
  growth: 97.6% (inactive)
[10]
  growth: 108% (inactive)

## COc1ccc2c(O)c(/C=C3\N=Nc4nc(C)ccc43)oc2c1CC1CCNCC1
[1]
  growth: 93.3% (inactive)
[2]
  growth: 31.6% (inactive)
[3]
  growth: 25.2% (inactive)
[4]
  growth: 57.5% (inactive)
[5]
  growth: 21.4% (inactive)
[6]
  growth: 69.2% (inactive)
[7]
  growth: 81.1% (inactive)
[8]
  growth: -26.3% (active)
[9]
  growth: 5.08% (active)
[10]
  growth: -68.4% (active)

## O=Nc1ccc(NO)c2ccccc12
[1]
  growth: 99.5% (inactive) and 95.7% (inactive)
[2]
  growth: 106% (inactive) and 35.3% (inactive)
[3]
  growth: 95.8% (inactive) and 90.8% (inactive)
[4]
  growth: 118% (inactive) and 99% (inactive)
[5]
  growth: 101% (inactive) and 79% (inactive)
[6]
  growth: 81.9% (inactive) and 36.4% (inactive)
[7]
  growth: 94.1% (inactive) and 81.3% (inactive)
[8]
  growth: 95.9% (inactive) and 61.9% (inactive)
[9]
  growth: 102% (inactive) and 17.4% (inactive)
[10]
  growth: 113% (inactive) and 94.6% (inactive)

## C[C@@H]1O[C@@H](O[C@H]2[C@@H](OC(=O)[C@]34CCC(C)(C)C[C@H]3C3=CC[C@@H]5[C@@]6(C)C[C@H](O)[C@H](O[C@@H]7O[C@H](CO)[C@@H](O)[C@H](O)[C@H]7O)[C@@](C)(CO)[C@@H]6CC[C@@]5(C)[C@]3(C)C[C@H]4O)OC[C@@H](O)[C@@H]2O)[C@H](O)[C@H](O[C@@H]2OC[C@@H](O)[C@H](O[C@@H]3OC[C@](O)(CO)[C@H]3O[C@@H]3OC[C@@H](O)[C@H](O)[C@H]3O)[C@H]2O)[C@H]1O[C@@H]1OC[C@](O)(CO)[C@H]1O
[1]
  growth: 86.4% (inactive)
[2]
  growth: 60.3% (inactive)
[3]
  growth: 92.6% (inactive)
[4]
  growth: 80.7% (inactive)
[5]
  growth: 42% (inactive)
[6]
  growth: 66% (inactive)
[7]
  growth: 88.3% (inactive)
[8]
  growth: 79.2% (inactive)
[9]
  growth: 81.3% (inactive)
[10]
  growth: 9.31% (active)

## CCCN1C(=O)/C(=c2\sc3n(c2=O)NC2C(N=3)N(CC)C(=O)N2CC)c2ccccc21 (stereo not given)
[1]
  growth: 24.6% (inactive)
[2]
  growth: 13.5% (inactive)
[3]
  growth: 12.9% (inactive)
[4]
  growth: 40.2% (inactive)
[5]
  growth: 29.9% (inactive)
[6]
  growth: 42.5% (inactive)
[7]
  growth: 41.8% (inactive)
[8]
  growth: 31.8% (inactive)
[9]
  growth: 38.8% (inactive)
[10]
  growth: 54.5% (inactive)

## OCc1cc(CN2CCCCC2)c(O)c2ncccc12
[1]
  growth: 20% (inactive)
[2]
  growth: 41.6% (inactive)
[3]
  growth: 81.1% (inactive)
[4]
  growth: 57.3% (inactive)
[5]
  growth: 40.5% (inactive)
[6]
  growth: 46.9% (inactive)
[7]
  growth: 74.2% (inactive)
[8]
  growth: 55.3% (inactive)
[9]
  growth: 37.3% (inactive)
[10]
  growth: 60.7% (inactive)

## COc1cc(C(=O)c2ccccc2C(=O)O)c(OC)c2c1CCCC2
[1]
  growth: 93.4% (inactive) and 104% (inactive)
[2]
  growth: 105% (inactive) and 98.2% (inactive)
[3]
  growth: 94.1% (inactive) and 87.4% (inactive)
[4]
  growth: 94.6% (inactive) and 102% (inactive)
[5]
  growth: 97% (inactive) and 100% (inactive)
[6]
  growth: 93.3% (inactive) and 103% (inactive)
[7]
  growth: 96.6% (inactive) and 97.5% (inactive)
[8]
  growth: 96.1% (inactive) and 101% (inactive)
[9]
  growth: 94.3% (inactive) and 94.1% (inactive)
[10]
  growth: 102% (inactive) and 113% (inactive)

## Cc1nc2sc(C(=O)Nc3cccc4ccccc34)c(N)c2cc1C(=O)/C=C/c1ccccc1
[1]
  growth: -63.3% (active)
[2]
  growth: -47.9% (active)
[3]
  growth: 8.27% (active)
[4]
  growth: -27.1% (active)
[5]
  growth: -67.3% (active)
[6]
  growth: -8.41% (active)
[7]
  growth: -17.8% (active)
[8]
  growth: 7.54% (active)
[9]
  growth: -73.1% (active)
[10]
  growth: 23.6% (inactive)

## O=C1C=CC(=O)N1c1ccc2ccccc2c1
[1]
  growth: 56.3% (inactive) and 91.1% (inactive)
[2]
  growth: -42.9% (active) and 32.6% (inactive)
[3]
  growth: 88.9% (inactive) and 105% (inactive)
[4]
  growth: 103% (inactive) and 107% (inactive)
[5]
  growth: 95.9% (inactive) and 96.5% (inactive)
[6]
  growth: 91% (inactive) and 90% (inactive)
[7]
  growth: 106% (inactive) and 102% (inactive)
[8]
  growth: 98.8% (inactive) and 93.6% (inactive)
[9]
  growth: 91.6% (inactive) and 77.6% (inactive)
[10]
  growth: 110% (inactive) and 116% (inactive)

## N#Cc1cc(-c2ccnc(Nc3ccc(NC(=O)CCl)cc3)n2)ccc1N1CCCC1
[1]
  growth: -45.7% (active)
[2]
  growth: -56.9% (active)
[3]
  growth: -17.5% (active)
[4]
  growth: 5.98% (active)
[5]
  growth: -33.1% (active)
[6]
  growth: 8.3% (active)
[7]
  growth: -96% (active)
[8]
  growth: -71.3% (active)
[9]
  growth: -84.8% (active)
[10]
  growth: -52.4% (active)

## O=C(N/N=C/c1ccc(O)cc1O)c1cccc(Nc2ccnc(C(F)(F)F)c2)c1
[1]
  growth: 27.3% (inactive)
[2]
  growth: 41.6% (inactive)
[3]
  growth: 32.2% (inactive)
[4]
  growth: 35.5% (inactive)
[5]
  growth: 32.1% (inactive)
[6]
  growth: 61% (inactive)
[7]
  growth: 33.7% (inactive)
[8]
  growth: -8.61% (active)
[9]
  growth: 13.7% (inactive)
[10]
  growth: 31.1% (inactive)

## O=C(/C=C/c1ccc(Cl)s1)c1ccc(Cl)s1
[1]
  growth: 88.2% (inactive) and 90.7% (inactive)
[2]
  growth: 74.5% (inactive) and 94% (inactive)
[3]
  growth: 106% (inactive) and 102% (inactive)
[4]
  growth: 94.6% (inactive) and 99.5% (inactive)
[5]
  growth: 92.8% (inactive) and 93.3% (inactive)
[6]
  growth: 92.6% (inactive) and 105% (inactive)
[7]
  growth: 96% (inactive) and 96.6% (inactive)
[8]
  growth: 94.7% (inactive) and 99.6% (inactive)
[9]
  growth: 78.8% (inactive) and 87.8% (inactive)
[10]
  growth: 103% (inactive) and 112% (inactive)

## CCCNNC(=O)/C=C/c1ccc(CNCCc2c(C)[nH]c3ccccc23)cc1
[1]
  growth: 42.8% [2.5 µM] (inactive)
[2]
  growth: 5.78% [2.5 µM] (active)
[3]
  growth: 56.9% [2.5 µM] (inactive)
[4]
  growth: 28.6% [2.5 µM] (inactive)
[5]
  growth: 8.11% [2.5 µM] (active)
[6]
  growth: 31.5% [2.5 µM] (inactive)
[7]
  growth: -13.3% [2.5 µM] (active)
[8]
  growth: -46% [2.5 µM] (active)
[9]
  growth: 0.891% [2.5 µM] (active)
[10]
  growth: 10.1% [2.5 µM] (inactive)
